Test [1] in a line: compounds binding Alexa647 anti-His antibody – biochemical, small-molecule microarray, 635 nm fluorescence, artefact control for SMM control protein annotation, primary screen (AID 1128).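 Note: score merges feature fluorescence with signal-to-noise for each printed compound spot.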 Conditions: higher = more signal.
Test [2] deals with Human papillomavirus type 1a E7 protein (residues 1-88). The test can be described thus: HPV1a E7 small-molecule binders, primary screen, biochemical, small-molecule microarray, residues 1-88, 635 nm (AID 1129). Conditions: small-molecule microarray binding, fluorescence 635 nm; higher = more signal.
Test [3] concerns the target Focal adhesion kinase 1 (Homo sapiens) (UniProt Q05397). The test can be described thus: PTK2 protein binding on printed compound slides – biochemical, small-molecule microarray, 635/667 nm fluorescence, BSA, DTT, primary screen (AID 1130).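 Note: composite of spot emission at 667 nm and signal to noise over triplicate slides.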 The following applies: 635 nm fluorescence, higher = more signal.
Test [4] concerns Fibrinogen (Alexa647-labelled). The test can be described thus: Alexa647-fibrinogen binding to printed small molecules – biochemical, small-molecule microarray, 635/667 nm fluorescence, artefact control for SMM control-protein annotation, profiling panel (AID 1131).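 Note: z-score merges 667 nm fluorescence with per-spot signal-to-noise over triplicate slides.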 Conditions: fibrinogen-A647 binding fluorescence, higher = more signal.
Test [5] concerns the target Follistatin (Homo sapiens) (UniProt P19883). The test can be described thus: FST protein binding to printed compounds – biochemical, small-molecule microarray, 635/667 nm fluorescence, primary screen (AID 1132). Conditions: 635 nm fluorescence, higher = more signal.
The target of test [6] is Fibroblast growth factor 2 (Homo sapiens) (UniProt P09038). The test can be described thus: basic fibroblast growth factor binding to printed compounds – biochemical, small-molecule microarray, 635/667 nm fluorescence, primary screen (AID 1133). Conditions: FGF2, fluorescence 635/667, higher = more signal.
Sequence of Fibroblast growth factor 2 (Homo sapiens) (P09038 whole entry, looked up): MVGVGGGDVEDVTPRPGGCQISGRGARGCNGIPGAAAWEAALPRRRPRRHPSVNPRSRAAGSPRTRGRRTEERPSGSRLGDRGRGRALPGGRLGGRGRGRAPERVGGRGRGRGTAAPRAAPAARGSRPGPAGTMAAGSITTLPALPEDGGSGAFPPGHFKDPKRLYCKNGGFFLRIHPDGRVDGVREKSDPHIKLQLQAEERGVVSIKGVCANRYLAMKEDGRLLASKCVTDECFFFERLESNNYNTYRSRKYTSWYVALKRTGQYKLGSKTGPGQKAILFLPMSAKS
Test [7] is described as follows: JC-1 mitochondrial potential readout, lung cancer cells – cell-based, A549, JC-1 fluorescence, basal, 24 h, 100 nL, profiling panel (AID 1138).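 Note: A549 lung adenocarcinoma cells under basal conditions with no added stimulus; test concentration not given here.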 The following applies: higher = more signal.
The test system of test [8] is Lefty1. The test can be described thus: Lefty1 protein binding to printed compounds – biochemical, small-molecule microarray, 635/667 nm fluorescence, primary screen (AID 1139). Conditions: fluorescence 635/667, higher = more signal.
For test [9], the system named is wheat germ agglutinin (Triticum aestivum), Alexa647-labelled. The test can be described thus: Alexa647-WGA lectin binding to printed small molecules – biochemical, small-molecule microarray, 635/667 nm fluorescence, artefact control for SMM control-protein annotation, profiling panel (AID 1140).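 Note: score merges 667 nm feature emission with signal to noise over triplicate slides.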 The following applies: WGA-A647 binding, 635 nm fluorescence, higher = more signal.

Test [10] deals with Luciferin 4-monooxygenase (Photinus pyralis) (UniProt P08659). The test can be described thus: inhibition of purified Photinus pyralis luciferase – biochemical, luminescence, purified enzyme, 2006 set, primary screen (AID 1141).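 Note: cell-free assay with purified firefly luciferase at 100 ng per well in PBS; test concentration not given here.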 Conditions: purified firefly luciferase, SteadyGlo luminescence, 30 min; higher = more signal, called active from +8 up or from −8 down.
Sequence of Luciferin 4-monooxygenase (Photinus pyralis) (P08659 whole entry, looked up): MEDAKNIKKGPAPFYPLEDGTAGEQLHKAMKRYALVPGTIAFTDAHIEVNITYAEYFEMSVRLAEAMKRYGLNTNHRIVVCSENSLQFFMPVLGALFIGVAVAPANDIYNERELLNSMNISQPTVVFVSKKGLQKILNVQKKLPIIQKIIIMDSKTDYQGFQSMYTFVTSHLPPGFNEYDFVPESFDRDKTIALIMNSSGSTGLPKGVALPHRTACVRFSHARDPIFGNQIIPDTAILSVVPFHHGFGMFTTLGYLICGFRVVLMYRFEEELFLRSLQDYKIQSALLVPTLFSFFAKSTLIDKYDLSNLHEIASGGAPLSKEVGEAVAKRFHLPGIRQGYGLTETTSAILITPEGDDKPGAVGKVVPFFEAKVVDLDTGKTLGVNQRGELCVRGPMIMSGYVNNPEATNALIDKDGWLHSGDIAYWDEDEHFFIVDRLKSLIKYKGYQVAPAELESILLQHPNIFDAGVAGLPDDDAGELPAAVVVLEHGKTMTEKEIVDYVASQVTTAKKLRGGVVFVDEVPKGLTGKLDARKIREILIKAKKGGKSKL
Test [11] has as its system Wnt5a (protein binding on small-molecule microarray). The test can be described thus: small molecules binding Wnt5a protein – biophysical, small-molecule microarray, 635/667 nm fluorescence, primary screen (AID 1142).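 Note: fluorescence read at 667 nm with signal to noise per printed feature.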 Conditions: 635 nm fluorescence, higher = more signal.
Test [12] in a line: ATP-based viability of Huh7 replicon cells – cell-based, CellTiter-Glo luminescence, basal, 48 h, cytotoxicity control for HCV replication inhibitor project, primary screen (AID 1143).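 Note: Huh7 hepatoma cells carrying a hepatitis C replication reporter with no stimulus; test concentration not given here.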 The following applies: higher = more signal, called active from +8 up or from −8 down. Background: A replicon is a self-replicating genome or part of one, used to study replication in cells.
Test [13] is described as follows: Pseudomonas biofilm growth suppression – PAO1 strain, BacTiter-Glo luminescence, LB-PBS, primary screen (AID 1144). The following applies: P. aeruginosa PAO1 biofilm, 12 h, higher = more signal.
Test [14] is described as follows: basal CRE-LacZ reporter activity in PC12 – cell-based, unstimulated, primary screen (AID 1145). The following applies: no forskolin, luminescence, 4.5 h, higher = more signal, called active from +8 up or from −8 down.
Test [15] can be described thus: forskolin-driven CRE-LacZ activity in PC12 – cell-based, CRE-LacZ reporter, forskolin-stimulated, primary screen (AID 1146).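 Note: PC12 cells with 6xCRE LacZ reporter stimulated by forskolin 10 µM; beta-galactosidase reporter signal reflecting CREB driven transcription.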 Conditions: luminescence, 4.5 h, higher = more signal, called active from +8 up or from −8 down.
The target of test [16] is Streptavidin (Streptomyces avidinii) (UniProt P22629). The test can be described thus: compounds binding control protein streptavidin – biophysical, small-molecule microarray, 635/667 nm fluorescence, artefact control for SMM compound annotation, primary screen (AID 1147).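 Note: signal reflects streptavidin binding to arrayed compounds as a control protein.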 Conditions: higher = more signal.
Sequence of Streptavidin (Streptomyces avidinii) (P22629 whole entry, looked up): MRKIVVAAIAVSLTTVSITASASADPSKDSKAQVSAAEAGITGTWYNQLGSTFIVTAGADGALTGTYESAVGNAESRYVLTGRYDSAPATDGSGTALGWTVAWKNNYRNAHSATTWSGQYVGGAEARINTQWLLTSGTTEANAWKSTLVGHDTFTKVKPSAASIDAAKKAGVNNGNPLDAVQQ
Test [17] is described as follows: probe aInhba binding on compound microarray – biochemical, small-molecule microarray, 635/667 nm fluorescence, primary screen (AID 1148).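 Note: score merges 667nm spot fluorescence with signal-to-noise for antibody binding to printed compounds.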 Conditions: higher = more signal.
Test [18] addresses Torsin-1A (Homo sapiens) (UniProt O14656). The test can be described thus: TOR1A wild-type binding on microarray – cell lysate, small-molecule microarray, lysate, 635/667 nm, primary screen (AID 1149). The following applies: COS7 hTOR1A-WT lysate, 635 nm fluorescence, higher = more signal.
The target is the same in test [19]. The test can be described thus: torsin A mutant lysate binding on microarrays – cell lysate, small-molecule microarray, COS7 lysate, 635/667 nm fluorescence, primary screen (AID 1150).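 Note: score pools 667 nm emission and signal to noise measuring lysate protein binding.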 The following applies: COS7 hTOR1A mutant lysate, 635 nm fluorescence, higher = more signal.
The test system of test [20] is Sonic hedgehog protein (Shh). The test can be described thus: Sonic hedgehog microarray binding compounds – biochemical, small-molecule microarray, 635/667 nm fluorescence, primary screen (AID 1151).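 Note: Shh protein binding to compounds spotted on small-molecule microarray slides; score combines spot fluorescence intensity with signal-to-noise across triplicate slides.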 Conditions: 635 nm fluorescence, higher = more signal.

Activity calls are given as the source filed them. Unless noted, the rule behind the calls is not given here.

Sequence of Focal adhesion kinase 1 (Homo sapiens) (Q05397 whole entry, looked up): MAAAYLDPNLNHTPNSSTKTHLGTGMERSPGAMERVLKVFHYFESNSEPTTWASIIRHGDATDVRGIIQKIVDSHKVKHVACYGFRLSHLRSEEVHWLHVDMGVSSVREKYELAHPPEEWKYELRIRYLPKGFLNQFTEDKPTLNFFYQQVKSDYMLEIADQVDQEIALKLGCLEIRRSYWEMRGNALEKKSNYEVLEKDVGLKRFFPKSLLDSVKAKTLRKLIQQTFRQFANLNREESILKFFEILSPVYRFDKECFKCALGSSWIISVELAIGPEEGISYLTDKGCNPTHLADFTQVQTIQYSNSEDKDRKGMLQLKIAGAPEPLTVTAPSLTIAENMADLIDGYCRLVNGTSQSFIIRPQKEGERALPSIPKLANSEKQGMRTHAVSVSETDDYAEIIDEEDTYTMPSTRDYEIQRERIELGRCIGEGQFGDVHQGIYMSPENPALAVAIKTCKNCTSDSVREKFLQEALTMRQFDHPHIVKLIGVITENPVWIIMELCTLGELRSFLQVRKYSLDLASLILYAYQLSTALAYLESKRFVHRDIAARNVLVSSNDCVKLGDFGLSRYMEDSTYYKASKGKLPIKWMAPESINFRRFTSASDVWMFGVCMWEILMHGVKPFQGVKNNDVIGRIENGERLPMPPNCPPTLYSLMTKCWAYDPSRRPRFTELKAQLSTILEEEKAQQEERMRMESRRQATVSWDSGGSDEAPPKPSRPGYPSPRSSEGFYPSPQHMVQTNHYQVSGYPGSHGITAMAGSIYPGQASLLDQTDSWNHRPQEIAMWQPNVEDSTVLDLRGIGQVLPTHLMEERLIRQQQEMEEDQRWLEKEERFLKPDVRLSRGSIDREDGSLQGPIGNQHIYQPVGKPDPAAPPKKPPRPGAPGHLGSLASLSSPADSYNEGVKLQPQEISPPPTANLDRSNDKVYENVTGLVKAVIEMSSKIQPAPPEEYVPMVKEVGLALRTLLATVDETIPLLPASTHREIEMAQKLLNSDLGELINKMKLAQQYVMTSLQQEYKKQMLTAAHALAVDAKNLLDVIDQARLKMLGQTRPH
Sequence of Follistatin (Homo sapiens) (P19883 whole entry, looked up): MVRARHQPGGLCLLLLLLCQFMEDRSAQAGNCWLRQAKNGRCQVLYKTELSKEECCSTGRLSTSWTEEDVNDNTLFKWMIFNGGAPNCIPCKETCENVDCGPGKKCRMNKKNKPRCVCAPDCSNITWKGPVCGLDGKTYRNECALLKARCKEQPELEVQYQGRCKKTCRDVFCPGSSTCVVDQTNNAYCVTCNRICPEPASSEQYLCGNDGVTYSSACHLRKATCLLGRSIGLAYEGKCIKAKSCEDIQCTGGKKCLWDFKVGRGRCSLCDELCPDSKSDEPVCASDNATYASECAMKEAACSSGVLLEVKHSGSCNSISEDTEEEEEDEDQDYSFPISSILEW
Sequence of Torsin-1A (Homo sapiens) (O14656 whole entry, looked up): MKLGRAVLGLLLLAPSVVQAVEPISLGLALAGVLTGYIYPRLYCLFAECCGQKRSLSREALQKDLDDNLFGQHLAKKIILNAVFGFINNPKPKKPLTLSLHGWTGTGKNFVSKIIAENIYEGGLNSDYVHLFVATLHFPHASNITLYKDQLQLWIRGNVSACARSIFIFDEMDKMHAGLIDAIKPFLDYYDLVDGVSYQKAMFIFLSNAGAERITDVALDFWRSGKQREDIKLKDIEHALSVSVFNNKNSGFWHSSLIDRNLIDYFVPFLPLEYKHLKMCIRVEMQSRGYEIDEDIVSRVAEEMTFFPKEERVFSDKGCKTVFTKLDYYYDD

As for `[N-]=[N+]=NCc1ccccc1[C@@H]1OC(c2ccc(OCCCO)cc2)=N[C@]1(Cc1ccccc1N=[N+]=[N-])C(=O)NCc1ccccc1`, the composite z-score in test [1] turned out to be 0.512; in test [2] it was 1.17; in test [3] it was 0.562; in test [4], 0.198; in test [5] it was 1.28; in test [6], 0.578. The composite z-score was 0.621 in test [8]; 0.421 in [9]; 0.378 in test [11]; 0.942 in test [16]; -0.0006 in test [17]; 0.819 in test [18]. The composite z-score in test [19] was determined as 0.191; in test [20], 1.51. Further, the z-score in [7] is 0.249; in test [10], -5.2 (inactive); in test [12], -3 (inactive); in [13] it was -0.433 (inactive); in test [14], -0.193 (inactive); in test [15], -1.02 (inactive).

On to `Cc1ccc(S[C@]2(C(=O)NCC(C)C)CC(=O)N(Cc3ccccc3Cl)[C@@H]2c2ccc(CO)cc2)cc1`, for which the composite z-score in test [1] is 1.8; in [2], -1.41; in test [3] it was -1.09; in test [4], -0.804; in test [5] it was -1.5; in test [6] it was -1.21. For the same compound, the composite z-score is -2.17 in test [8]; 0.208 in [9]; -0.343 in [11]; -1.67 in test [16]; -0.331 in test [17]; -0.326 in [18]. In addition, the composite z-score in test [19] is 0.961; in test [20] it was -1.18. For the same compound, the z-score in test [7] is 1.37; in test [10] it was -0.79 (inactive); in test [12], 0.554 (inactive); in [13] it was 1.15 (inactive); in test [14], 0.118 (inactive); in test [15], -0.227 (inactive).

As for `O=C1O[C@@H](c2ccccc2)[C@@H](c2ccccc2)N2[C@@H](c3ccc(OCCO)cc3)[C@]3(C(=O)Nc4ccccc43)[C@@H](C(=O)Nc3nc4ccccc4s3)[C@H]12`, the composite z-score was determined as 2.11 in test [1]; 1.26 in test [2]; 0.645 in [3]; 1 in test [4]; 1.21 in test [5]; 0.79 in test [6]. The composite z-score worked out at 1.28 in test [8]; 0.958 in test [9]; 0.441 in test [11]; 1.17 in test [16]; 0.289 in test [17]; 1.05 in test [18]. The composite z-score in test [19] worked out at 1.11; in test [20], 1.75. The z-score was -2.13 in test [7]; -9.09 (active) in test [10]; -3.3 (inactive) in test [12]; -1.78 (inactive) in test [13]; 0.362 (inactive) in test [14]; -0.278 (inactive) in [15].

Take `O=C1O[C@@H](c2ccccc2)[C@@H](c2ccccc2)N2[C@@H](c3ccc(O)cc3)[C@]3(C(=O)Nc4ccc(C#CC5=CCCCC5)cc43)[C@@H](C(=O)O)[C@H]12`: the composite z-score in test [1] amounted to 3.13; in test [2], 1.11; in [3] it was 0.676; in [4], 0.734; in test [5], 0.473; in [6], 0.146. The composite z-score in test [8] came to 0.195; in [9] it was 1.35; in test [11], 0.942; in test [16], 1.75; in test [17], 0.198; in [18], 0.198. Further, the composite z-score in test [19] was 0.637; in [20], 0.146. Moreover, the z-score is -0.29 in test [7]; -3.5 (inactive) in test [10]; -2.52 (inactive) in test [12]; -2.85 (inactive) in [13]; -0.0515 (inactive) in [14]; -1.12 (inactive) in [15].

Regarding `COc1ccc([Si](C)(C)[C@@H]2[C@@H](CC(=O)N(CCO)Cc3ccccc3)O[C@]3(C(=O)N(C)c4ccccc43)[C@H]2C)cc1`, the composite z-score in [1] worked out at 1.93; in test [2], 1.17; in [3], 0.495; in test [4], 0.958; in test [5], 1.44; in test [6], 1.4. Also, the composite z-score in [8] was 1.45; in test [9] it was 1.17; in test [11], 0.205; in test [16] it was 0.92; in test [17], 0.218; in test [18], 0.089. Also, the composite z-score in test [19] amounted to 0.152; in test [20], 1.74. The z-score in test [7] is 0.194; in [10], 0.0071 (inactive); in test [12] it was -4.28 (inactive); in [13], -0.054 (inactive); in [14] it was 11.9 (active); in [15], 1.37 (inactive).

The values are drawn from PubChem BioAssay.
